Bioassay records (PubChem BioAssay)
A selection: hits, their analogues and other compounds. The true share with any hit is near 2.4%.
GLS inhibitor: inhibitors of human glutaminase (GLS) | O94925 | GLS enzymatic activity, qHTS titration | Potency, µM (titrated, usually from 45.5 µM), for the others: at the highest dose activity change, negative = inhibition, most hits filed as inhibitors | 410,000 compounds, 0.21% hits | AID 624170; also: % is scaled to controls: 0 for no effect and ±100 for the full control effect
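Read-out is an Amplex red fluorescence increase coupled through glutamate oxidase and HRP, measured before and after 30 min room-temperature incubation. hKGA is in 45 mM KH2PO4 (pH 8.2) with 0.02% Tween-20; glutamine added as 1mM solution.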
Pol beta inh: blocks human DNA polymerase beta activity. P06746. Pol beta primer extension/strand displacement, fluorescence kinetic. Potency, µM (series often up to 114 µM), for inactives: at the highest dose activity change, negative = inhibition, most hits filed as inhibitors. 340,000 compounds, 1.3% hits; also: % is scaled to controls: 0 for no effect and ±100 for the full control effect
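Kinetic readout of DNA synthesis with strand displacement by Pol beta. Compound and 10 nM enzyme sit 15 min at room temperature; 50 nM substrate starts the reaction, read immediately and at 10 min.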
POLK inh: inhibitors of human DNA polymerase kappa; Q9UBT6; purified Pol kappa, fluorescent DNA synthesis assay, 10 min; Potency, µM (highest dose often 107 µM), inactives show at the highest dose activity, negative = inhibition, most hits filed as inhibitors; 400,000 compounds, 0.53% hits; also: % is scaled to controls: 0 for no effect and ±100 for the full control effect
Target sequence (Q9UBT6 whole entry, looked up): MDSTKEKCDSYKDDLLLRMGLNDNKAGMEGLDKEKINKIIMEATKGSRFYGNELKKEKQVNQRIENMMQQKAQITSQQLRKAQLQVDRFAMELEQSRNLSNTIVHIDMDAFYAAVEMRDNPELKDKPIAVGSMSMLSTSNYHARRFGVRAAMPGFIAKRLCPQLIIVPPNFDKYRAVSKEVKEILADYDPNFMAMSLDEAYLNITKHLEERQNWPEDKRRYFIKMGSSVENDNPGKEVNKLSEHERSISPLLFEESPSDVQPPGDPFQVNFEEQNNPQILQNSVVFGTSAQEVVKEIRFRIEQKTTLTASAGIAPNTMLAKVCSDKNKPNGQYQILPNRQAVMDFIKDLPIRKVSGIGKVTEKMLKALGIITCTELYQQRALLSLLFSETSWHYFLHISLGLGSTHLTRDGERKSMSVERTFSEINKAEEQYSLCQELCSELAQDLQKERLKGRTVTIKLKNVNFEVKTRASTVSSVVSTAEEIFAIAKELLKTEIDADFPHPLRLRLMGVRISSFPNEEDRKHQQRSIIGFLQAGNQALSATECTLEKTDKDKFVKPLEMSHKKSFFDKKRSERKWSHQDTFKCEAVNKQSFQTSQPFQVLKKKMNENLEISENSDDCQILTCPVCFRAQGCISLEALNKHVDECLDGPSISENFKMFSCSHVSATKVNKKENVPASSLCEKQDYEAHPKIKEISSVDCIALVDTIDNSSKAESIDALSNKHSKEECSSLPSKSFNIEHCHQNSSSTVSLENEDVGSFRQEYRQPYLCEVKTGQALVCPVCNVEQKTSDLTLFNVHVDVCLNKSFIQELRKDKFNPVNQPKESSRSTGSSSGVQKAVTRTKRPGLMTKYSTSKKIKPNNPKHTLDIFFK
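First, compounds were pin-transferred onto 10 nM Pol kappa. After 15 min at room temperature, substrate was added to 50 nM final. Fluorescence was then measured kinetically at 0 and 10 min.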
POLH inh: inhibitors of human DNA polymerase eta; recombinant Pol eta, fluorescent DNA replication assay; Potency, µM (top dose mostly 114 µM), for the others: at the highest dose activity change, negative = inhibition, actives largely listed as inhibitors; 390,000 compounds, 1.2% hits; AID 588591; also: % is scaled to controls: 0 for no effect and ±100 for the full control effect
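Pol eta (10 nM) was preincubated with compounds for 15 min at room temperature, after which fluorescent replication substrate (50 nM final) was added to start the reaction. Fluorescence was read kinetically at 0 and 10 min.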
Pol iota inh: blocks human DNA polymerase iota activity; Pol iota fluorescent replication assay, 10 min; 390,000 compounds, 1% hits; AID 588590; Potency, µM (doses to about 115 µM), inactives show at the highest dose activity, negative = inhibition, hits mostly inhibitors
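Pol iota at 10 nM preincubated 15 min with compounds at room temperature; reaction started with fluorescent substrate, 50 nM final. Fluorescence read kinetically at 0 and 10 min; buffer-only wells as negative control.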
APEX1 inh: blocks human APE1 abasic DNA cleavage | P27695 | recombinant APE1, TAMRA/BHQ-2 abasic DNA cleavage fluorescence | Potency, µM (top dose mostly 65.8 µM), for the others: top-dose activity change, negative = inhibition, usual class: inhibitors | 350,000 compounds, 0.35% hits | AID 2517;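 also: plate controls were vehicle for no effect and reference inhibitor for full effect; nearly all actives have a fitted effect of over 55% in size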
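Quantitative HTS: incision of a TAMRA/BHQ-2 double-stranded substrate bearing a tetrahydrofuran abasic site by 0.75 nM APE1 raises fluorescence. Substrate 50 nM final, added after 15 min compound preincubation at room temperature; progress as third-minus-first kinetic read difference.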
* marks the source's active call; other numbers are inactive results; u = inconclusive; x = no result shown; ! = not active in a repeat; [ ] = dose if it differs, or a comment. Calls follow the shape of the dose curve; as a rule, active = well fitted curve in the direction sought with a large enough effect; inconclusive = small, poorly fitted or top-dose-only effect, or another doubt; inactive = no such curve, though single readings can be large; an effect the other way counts as inactive or inconclusive. Potency is read from the fitted curve at half-maximal effect.

SMILES	GLS inhibitor	Pol beta inh	POLK inh	POLH inh	Pol iota inh	APEX1 inh
COc1cc(C(C(=O)NC2CCCCC2)N(C(=O)c2cnccn2)c2ccccc2)cc(OC)c1OC (stereo unspecified)	2%	19%	-8%	3%	92%	-13%
CCCCNc1c(-c2cccc(-c3cc(C(C)=O)cs3)c2)nc2ccc(C)cn12	27%	x	-18%	u	14%	-7%
O=C(Nc1ccc2nc(-c3cccs3)[nH]c2c1)c1cccs1	8%	3%	-11%	u	u	18%
O=c1cc(O)c2ccc(O)cc2o1	13%	2%	-13%	3%	10%	15%
C/C=C(\C)C(=O)OC1CC(C)(C)C[C@H]2C3=CC[C@@H]4[C@@]5(C)CCC(O[C@@H]6O[C@@H](C(=O)O)[C@@H](O)C(O[C@@H]7OC[C@H](O)[C@@H](O)[C@@H]7O[C@@H]7OC(CO)C(O)[C@@H](O)[C@@H]7O)C6O[C@@H]6OC(CO)C(O)C(O)C6O)[C@@](C)(CO)[C@@H]5CC[C@]4(C)[C@]3(C)CC(O)[C@@]12CO (stereo partly specified)	13µM*	x	-22%	u	13µM*	-16%
COc1ccc(NC(=O)CSc2nc3n[nH]c(C)c3c(=N)n2-c2ccc(Cl)c(C)c2)cc1OC	-16%	3.5µM*	7%	50µM*	35%	-4%
COc1ccc(-n2nnnc2SCC(=O)Nc2ccc3c(c2)OCCO3)cc1OC	13%	-1%	-6%	u	50µM*	-4%
N#Cc1ccc(/C=C\c2nccc3c2[nH]c2ccccc23)cc1	7%	18µM*	-18%	-1%	u	5%
CC(C)CN(C[C@@H](OP(=O)(O)O)[C@H](Cc1ccccc1)NC(=O)O[C@@H]1CCOC1)S(=O)(=O)c1ccc(N)cc1	14µM*	x	-5%[19.4 µM]	x	x	x
O=C1C(Nc2ccccc2)=CC(=O)c2ncccc21	x	x	-10%[12 µM]	x	x	-11%
CSC1=C(C#N)C(=O)NC(c2ccc(Cl)cc2)S1 (stereo unspecified)	19%	-30%	-6%	79µM*	3%	2%
O=C(NCCCN1CCCCCC1)c1cc2c(=O)oc3ccccc3c2s1	-14%	-11%	-40%	-6%	50µM*	-5%
Cc1ccc(NC(=O)C(c2ccccc2)N2CCN(CC(=O)N3CCOCC3)CC2)cc1Cl (stereo unspecified)	1%	x	-21%	-6%	-53%	11µM*
O=C(NCCCN1CCCC1=O)c1ccc2c(=O)n(Cc3ccco3)c(=S)[nH]c2c1	u	32µM*	2%	-7%	u	8%
CN(C)c1nc(N/N=C/c2ccccc2O)nc(Nc2ccc(F)cc2)n1	9%	u	u	79µM*	68%	-9%
COc1ccc(/C(C)=N/NC(=O)CNC(=O)/C=C\c2ccco2)cc1	-10%	25µM*	1%[60.1 µM]	0%	50µM*	u
CC1Cc2ccccc2N1C(=O)COC(=O)c1ccc(N(C)C)cc1 (stereo unspecified)	u	x	50µM*	7.9µM*	13µM*	-4%
CCN1CCC(NC(=O)Nc2ccc(F)cc2F)CC1	-3%	0%	6%	-19%	38%	7%
COc1cc(C2CC(=O)N(c3ccccc3)C3=C2C(=O)OC3)cc(OC)c1OC (stereo unspecified)	-6%	6%	-3%	x	u	x
CCN(CC)c1cc(C)c2cc(NC(=O)c3cc(OC)cc(OC)c3)ccc2n1	5%	3%	-15%	-27%	15%	x
O=C(O)COc1ccccc1/C=C1\SC(=Nc2ccc(F)cc2)N(c2ccc(F)cc2)C1=O	20%	-5%	5%	56µM*	15%	9%
CN(C(=O)C=Cc1ccco1)c1ccccc1	0%	x	-6%	-4%	9%	x
CCCN1C(=O)/C(=C/c2c(NCCCOCC)nc3c(C)cccn3c2=O)SC1=S	-11%	28%	-9%	-3%	7%	4%
Cc1c(NC(=O)C(C)OC(=O)c2c3c(nc4ccccc24)CCC3)c(=O)n(-c2ccccc2)n1C (stereo unspecified)	62%	u	-24%	50µM*	32µM*	0%
CCOC(=O)Cc1cc(=O)n2[nH]c(-c3ccc(C)cc3)cc2n1	18%	22µM*	-38%	u	79µM*	-10%
SMILES	GLS inhibitor	Pol beta inh	POLK inh	POLH inh	Pol iota inh	APEX1 inh
COc1cc(CNc2ccc(N3CCOCC3)cc2)ccc1OCC(=O)NC(C)(C)C	46%	90%	-13%	-24%	16%	-5%
O=C1CCCN1CCCNc1ccc2nnc(CCC(=O)N3CCN(c4ccccc4)CC3)n2n1	-5%	u	-21%	-9%	-3%	35%
CC(C(=O)Nc1ccc(O)cc1C(=O)O)N1C(=O)/C(=C\c2cccs2)SC1=S (stereo unspecified)	23%	u	u	22µM*	u	28%
COc1ccccc1NC(=O)CSc1ccc(-c2ccco2)nn1	3%	u	-5%	-10%	u	9%
Cc1cc(C)cc(NC(=O)COC(=O)[C@@H](NC(=O)c2ccco2)C(C)C)c1	-12%	3%	5%	-20%	53%	-6%
Cc1c(O)c2ccccc2oc1=O	22%	2%	-5%	-12%	9%	12%
COc1ccc(NC(=O)c2ncn(-c3ccccc3)n2)cc1Cl	0%	0%	7%	-18%	11%	x
CCOC(=O)c1cc2c(=O)n3ccccc3nc2n(Cc2ccco2)c1=NC(=O)c1ccc(OC)cc1	-14%	33%	u	-16%	22µM*!	-7%
N#Cc1ccc(C(=O)N2CCCCC2c2cc(C(=O)NCc3ccccc3)no2)cc1 (stereo unspecified)	3%	x	x	x	x	x
Cc1ccc(/C=C2\Oc3cc(OCC(=O)NN)ccc3C2=O)o1	4%	0%	-13%	-19%	79µM*	17%
O=C(CCC(=O)N1CCN(c2ccc(O)cc2)CC1)c1cccs1	-21%	u	-12%	-21%	71µM*	u
COCc1cc(C)nc(SCC(=O)N2CCC(C)CC2)c1C#N	2%	23%	0%	-5%	u	11%
CC(=O)NC(CCC(=O)O)C(=O)O (stereo unspecified)	5%	x	-18%	-7%	-14%	10%
COCCCNC(=O)c1ccc2c3c(onc13)-c1ccccc1C2=O	-14%	6%	-13%	45µM*	u	u
O=C(N/N=C/c1cccnc1)c1cccc(Cl)c1	1%	35%	4%	-1%	29%	-6%
O=C(Cc1cn2ccsc2n1)Nc1cccc2cnccc12	4%	24%	-7%	-12%	10%	-1%
COc1ccc(Br)cc1/C=C(\C(=O)O)c1ccc(S(=O)(=O)N2CCCC2)s1	u	x	u	22µM*	u	-12%
O=S(=O)(Nc1nccs1)c1ccc(NS(=O)(=O)c2c(F)cc(F)c(Cl)c2F)cc1	-21%	x	-12%	50µM*	u	20%
